Experimental data reported in PubChem BioAssay.
Active and inactive are the calls of the source. Unless noted, how the calls were made is not given here.

Key:
[1] = resazurin metabolic signal in HepG2 cells – cell-based, resazurin fluorescence, 24 h, PK04 Diversity Set, profiling panel (AID 1172); conditions: HepG2 viability, higher = more signal
[2] = budding yeast growth changes without added modifier – OD600, strain BY4716, 24 h, basal condition, primary screen (AID 1173); conditions: S. cerevisiae BY4716 growth, OD600, 24 h; higher = more signal, called active from +8 up or from −8 down
[3] = viability profiling in MM1S myeloma cells – cell-based, resazurin fluorescence, basal, 24 h, PK04 Diversity Set, profiling panel (AID 1174); conditions: higher = more signal, called active from +8 up or from −8 down;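 further: MM1S multiple myeloma cell line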
[4] = molecular target: Dihydroorotate dehydrogenase (quinone), mitochondrial (Plasmodium falciparum (isolate 3D7)) (UniProt Q08210); assay: inhibition of P. falciparum DHODH – biochemical, C-terminal His tag, absorbance 600 nm, primary screen (AID 1175); conditions: PfDHODH enzyme, DCIP absorbance 600 nm; higher = more signal, called active from +8 up or from −8 down;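 further: recombinant parasite enzyme with a five histidine tag at its C terminus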
Chain of Dihydroorotate dehydrogenase (quinone), mitochondrial (Plasmodium falciparum (isolate 3D7)) (Q08210 whole entry, looked up): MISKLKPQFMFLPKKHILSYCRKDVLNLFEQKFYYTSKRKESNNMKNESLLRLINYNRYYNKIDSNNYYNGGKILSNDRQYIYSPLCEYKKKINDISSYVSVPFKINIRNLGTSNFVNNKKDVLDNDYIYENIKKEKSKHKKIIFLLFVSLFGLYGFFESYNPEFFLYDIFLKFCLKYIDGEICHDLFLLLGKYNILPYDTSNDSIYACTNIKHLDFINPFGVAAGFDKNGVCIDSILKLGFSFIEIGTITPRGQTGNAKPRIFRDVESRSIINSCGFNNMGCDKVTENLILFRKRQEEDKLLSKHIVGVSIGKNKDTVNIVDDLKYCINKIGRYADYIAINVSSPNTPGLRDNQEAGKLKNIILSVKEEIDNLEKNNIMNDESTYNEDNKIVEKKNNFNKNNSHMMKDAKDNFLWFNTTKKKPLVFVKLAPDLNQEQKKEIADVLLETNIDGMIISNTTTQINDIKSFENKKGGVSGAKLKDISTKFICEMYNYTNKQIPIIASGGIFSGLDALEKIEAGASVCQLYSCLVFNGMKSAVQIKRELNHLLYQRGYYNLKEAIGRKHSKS

[5] = inhibition of PAO1 biofilm formation – strain PAO1, LB-PBS medium, absorbance 600 nm, primary screen (AID 1176); conditions: P. aeruginosa PAO1 growth/biofilm, A600, 12 h; higher = more signal
[6] = growth modulation of vineyard yeast isolate – strain RM11-1a, OD600, basal, 24 h, primary screen (AID 1177);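 further: cultures grown under basal conditions with no added stressor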; conditions: S. cerevisiae RM11-1a growth, OD600, 24 h; higher = more signal, called active from +8 up or from −8 down
[7] = growth of efflux-deficient E. coli DRC39 – strain DRC39, OD650, 24 h, E. coli filamentation inducers, primary screen (AID 1178);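 further: growth measured as culture turbidity by optical density at 650 nm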; conditions: E. coli DRC39 acrAB, higher = more signal, called active from +8 up or from −8 down
[8] = growth of efflux-deficient E. coli DRC39 – strain DRC39, OD650, 48 h, E. coli filamentation inducers, primary screen (AID 1179);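 further: screen aims at cell division blockers that make cells filament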; conditions: E. coli DRC39 delta-acrAB growth, higher = more signal, called active from +8 up or from −8 down
[9] = viability profiling in RPMI8226 myeloma cells – cell-based, resazurin fluorescence, basal, 24 h, PK04 Diversity Set, profiling panel (AID 1180); conditions: higher = more signal;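 further: RPMI8826 multiple myeloma cell line at 5000 cells per well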
[10] = molecular target: E3 ubiquitin-protein ligase XIAP (Homo sapiens) (UniProt P98170); assay: small molecules binding XIAP protein – biophysical, small-molecule microarray, fluorescence 635 nm, primary screen (AID 1181); conditions: higher = more signal;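 further: score merges 667 nm emission and signal to noise over triplicate slides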
Chain of E3 ubiquitin-protein ligase XIAP (Homo sapiens) (P98170 whole entry, looked up, the tested form may be a part): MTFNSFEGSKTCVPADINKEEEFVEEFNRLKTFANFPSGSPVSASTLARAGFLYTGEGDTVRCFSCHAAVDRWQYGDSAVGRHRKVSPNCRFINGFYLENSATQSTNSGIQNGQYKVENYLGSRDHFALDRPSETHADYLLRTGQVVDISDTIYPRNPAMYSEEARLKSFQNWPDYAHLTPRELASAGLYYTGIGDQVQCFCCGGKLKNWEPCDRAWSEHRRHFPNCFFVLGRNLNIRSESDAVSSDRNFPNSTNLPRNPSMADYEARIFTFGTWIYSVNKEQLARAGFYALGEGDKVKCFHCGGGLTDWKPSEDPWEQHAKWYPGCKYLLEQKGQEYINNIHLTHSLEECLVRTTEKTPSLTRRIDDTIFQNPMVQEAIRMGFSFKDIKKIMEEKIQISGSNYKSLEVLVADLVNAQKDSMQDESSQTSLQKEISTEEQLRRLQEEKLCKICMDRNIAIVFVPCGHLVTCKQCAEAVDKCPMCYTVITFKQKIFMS

[11] = system: XIP peptide (Xip251-270) binding; assay: XIP fragment 251-270 binding compounds – biochemical, small-molecule microarray, fluorescence 635/667 nm, 0.1 µg/mL protein, primary screen (AID 1182); conditions: fluorescent protein binding, 635 nm, higher = more signal, called active from +8 up or from −8 down
XIP peptide (Xip251-270) = assay: compounds binding XIP fragment 251-270 – biochemical, small-molecule microarray, fluorescence 635/667 nm, 0.5 µg/mL protein, primary screen (AID 1183); conditions: fluorescence 635 nm, higher = more signal
[12] = blood-stage malaria parasite viability loss – strain 3D7, DAPI fluorescence, 100 nL, primary screen (AID 1184);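 further: parasites grown inside human red blood cells in medium with human serum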; conditions: P. falciparum 3D7 growth, 3 d, higher = more signal
[13] = molecular target: Homeobox protein Hox-A13 (Mus musculus) (UniProt Q62424); assay: disruptors of Hoxa13 oligonucleotide interaction – biochemical, fluorescence polarization, labeled oligonucleotide, primary screen (AID 1185); conditions: Hoxa13:DNA binding, 15 min, higher = more signal, called active from +8 up or from −8 down
Chain of Homeobox protein Hox-A13 (Mus musculus) (Q62424 whole entry, looked up): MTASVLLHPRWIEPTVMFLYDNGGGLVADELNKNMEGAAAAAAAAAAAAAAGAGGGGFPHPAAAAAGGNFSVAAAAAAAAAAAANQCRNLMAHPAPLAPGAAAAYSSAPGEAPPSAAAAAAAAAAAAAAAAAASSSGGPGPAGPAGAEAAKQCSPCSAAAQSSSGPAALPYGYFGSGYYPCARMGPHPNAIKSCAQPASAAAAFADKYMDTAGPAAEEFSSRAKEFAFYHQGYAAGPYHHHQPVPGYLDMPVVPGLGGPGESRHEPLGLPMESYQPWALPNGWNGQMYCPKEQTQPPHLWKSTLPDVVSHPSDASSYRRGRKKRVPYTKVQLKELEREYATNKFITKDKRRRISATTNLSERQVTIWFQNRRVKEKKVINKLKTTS

[14] = blockers of DNA damage checkpoint Chk1 activation – imaging, HeLa, hydroxyurea, phospho-Chk1 antibody, percent positive cells, primary screen (AID 1186); conditions: hydroxyurea-induced phospho-Chk1 immunofluorescence imaging, higher = more signal
[15] = blockers of DNA damage checkpoint Chk1 activation – imaging, HeLa, hydroxyurea, phospho-Chk1 nuclear intensity, primary screen (AID 1187); conditions: hydroxyurea-induced phospho-Chk1 immunofluorescence imaging, higher = more signal

| SMILES | z-score [1] | z-score [2] | z-score [3] | composite z-score [4] | z-score [5] | z-score [6] | z-score [7] | z-score [8] | z-score [9] | composite z-score [10] | composite z-score [11] | composite z-score (XIP peptide (Xip251-270)) | z-score [12] | z-score [13] | z-score [14] | z-score [15] |
| --- | --- | --- | --- | --- | --- | --- | --- | --- | --- | --- | --- | --- | --- | --- | --- | --- |
| O[C@@H](Cc1ccccc1)[C@H]1C2C=CCCC(c3ccccc3)=C2CN1Cc1cccc(Cl)c1 (some centres undefined) | 0.689 | -3.75 (inactive) | -0.146 (inactive) | 0.426 (inactive) | 1.56 (inactive) | -0.53 (inactive) | 3.04 (inactive) | 1.85 (inactive) | -0.0337 | 0.25 | -0.241 (inactive) | 0.27 | 0.514 | -5.87 (inactive) | -0.215 (inactive) | 0.0934 (inactive) |
| O=C(CS)NCCCCCNC(=O)[C@H]1C[C@H]2C(=O)N3CCC[C@H]3C(=O)N2[C@H]1c1cccc(OCCO)c1 | 0.0716 | -0.358 (inactive) | 0.85 (inactive) | 0.274 (inactive) | -0.667 (inactive) | 0.18 (inactive) | -0.201 (inactive) | 0.36 (inactive) | 0.472 | 0.0785 | 0.81 (inactive) | 0.887 | -0.718 | -3.04 (inactive) | -0.58 (inactive) | -0.281 (inactive) |
| CC(C)OC(=O)C=C1C[C@@H](c2ccc(C#N)cc2)O[C@@H](c2ccc(C#N)cc2)O1 | -0.389 | -0.709 (inactive) | -0.793 (inactive) | 0.382 (inactive) | -0.281 (inactive) | 0.146 (inactive) | -0.667 (inactive) | -0.182 (inactive) | -0.312 | -0.0994 | 1.1 (inactive) | 0.865 | -0.868 | -5.34 (inactive) | 0.296 (inactive) | 0.219 (inactive) |
| O=C1O[C@@H](c2ccccc2)[C@@H](c2ccccc2)N2[C@@H](c3ccc(O)cc3)[C@]3(C(=O)Nc4ccccc43)[C@@H](C(=O)O)[C@H]12 | -0.253 | -0.922 (inactive) | -0.14 (inactive) | -1.42 (inactive) | 0.697 (inactive) | -0.472 (inactive) | -0.0134 (inactive) | -0.831 (inactive) | 0.393 | 0.125 | 1.27 (inactive) | 0.632 | -1.73 | -4.72 (inactive) | 0.482 (inactive) | 0.166 (inactive) |
| COCCOC(=O)N1C(=O)[C@@]2(c3cc(C#Cc4ccc(OC)cc4)ccc31)[C@H](C(=O)N1CCN(c3ncccn3)CC1)[C@H]1C(=O)O[C@H](c3ccccc3)[C@H](c3ccccc3)N1[C@@H]2c1ccc(OCCO)cc1 | 0.254 | 1.89 (inactive) | 0.468 (inactive) | -1.62 (inactive) | 3.21 (inactive) | 3.06 (inactive) | 0.178 (inactive) | -0.0435 (inactive) | -0.0737 | -0.337 | 0.115 (inactive) | 0.43 | -1.49 | 1.38 (inactive) | -0.102 (inactive) | -0.0346 (inactive) |
| COC(=O)[C@@]1(Cc2ccc(F)cc2)[C@@H]2C(=CC(=O)[C@H]2CC(=O)C(=O)N(C)C)CN1C(=O)c1ccccc1 | -1.46 | 1.69 (inactive) | -2.73 (inactive) | 0.354 (inactive) | 0.784 (inactive) | 1.38 (inactive) | -0.0125 (inactive) | 0.0104 (inactive) | -2.94 | -0.174 | 0.0142 (inactive) | 0.472 | -1.35 | -2.5 (inactive) | -0.0509 (inactive) | -0.914 (inactive) |
| O=C1O[C@@H](c2ccccc2)[C@@H](c2ccccc2)N2[C@@H](c3ccccc3OCCO)[C@]3(C(=O)Nc4ccc(C#CCCO)cc43)[C@@H](C(=O)O)[C@H]12 | -0.307 | -1.28 (inactive) | 0.649 (inactive) | -2.05 (inactive) | -0.681 (inactive) | -0.282 (inactive) | 0.0701 (inactive) | -0.781 (inactive) | 0.183 | 0.32 | 0.106 (inactive) | 0.842 | -1.69 | -5.33 (inactive) | 0.722 (inactive) | 0.803 (inactive) |
| COC(=O)[C@@]1(Cc2ccc(OC)cc2)[C@H]2c3cc(C(=O)N4CCCC4)n(Cc4cc(F)c(F)c(F)c4)c3C[C@H]2CN1C(=O)c1ccccc1 | 0.0559 | 1.35 (inactive) | -2.23 (inactive) | 0.13 (inactive) | 1.03 (inactive) | 0.0628 (inactive) | -0.824 (inactive) | -0.254 (inactive) | -3.1 | 0.25 | 0.902 (inactive) | 0.604 | -1.56 | -2.27 (inactive) | -0.345 (inactive) | -0.868 (inactive) |
| CCCCC(=C=CC[C@H](O)c1ccccc1OCCO)C[C@H](O)COCc1ccccc1 | -0.325 | -1.18 (inactive) | -0.505 (inactive) | -2.89 (inactive) | 0.637 (inactive) | -0.0076 (inactive) | 0.156 (inactive) | 0.0347 (inactive) | -0.276 | -0.0062 | 1.03 (inactive) | -0.765 | -1.21 | -4.61 (inactive) | -0.15 (inactive) | 0.18 (inactive) |
